Drawing on PubChem BioAssay, this text covers composite z-score and composite Z-score for 16 compounds.

For assay [1], the target named is Albumin (Bos taurus) (UniProt P02769). In words: compounds binding labelled BSA control protein – biochemical, small-molecule microarray, Alexa647 label, 635/667 nm fluorescence, artefact control for SMM control protein annotation, profiling panel (AID 1118).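 Also: score merges 667 nm emission intensity and signal-to-noise per printed compound spot.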 As to conditions: BSA-A647 binding, fluorescence 635 nm, higher = more signal.
Assay [2] in a line: probe aXIP binding to arrayed compounds – biochemical, NeuroSMM set, 635/667 nm fluorescence, primary screen (AID 1119).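 Also: probe is the protein aXip251-270 applied at 1 µg/mL to compound-printed slides; binding of probe to printed compounds measured as 667 nm fluorescence plus signal to noise.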 The conditions noted are these: small-molecule microarray, higher = more signal, called active from +8 up or from −8 down.
The nature of assay [3]: probe aNOTCH3 binding on compound microarray – biochemical, small-molecule microarray, 635/667 nm fluorescence, primary screen (AID 1120).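 Also: probe is a biotin-tagged antibody raised against NOTCH3 rather than NOTCH3 protein; score merges spot fluorescence near 667 nm with spot signal to noise.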 The conditions noted are these: higher = more signal.
Assay [4] in a line: probe aNOTCH2 binding on compound microarray – biochemical, small-molecule microarray, 635/667 nm fluorescence, primary screen (AID 1121).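 Also: score merges feature fluorescence read at 667 nm with its signal to noise.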 As to conditions: higher = more signal.
Assay [5] has as its target Carbonic anhydrase 2 (Homo sapiens) (UniProt P00918). Briefly: compounds binding carbonic anhydrase 2 – biochemical, small-molecule microarray, Alexa647-labelled CAII, profiling panel (AID 1122). As to conditions: CAII-A647 binding fluorescence, higher = more signal.
Assay [6] can be described thus: COS7 lysate on small-molecule microarray, probe aHis, 635 nm (AID 1123).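 Also: z-score combines 667nm fluorescence intensity with signal-to-noise per printed compound spot.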 As to conditions: COS7 cell lysate, fluorescence, higher = more signal.
A short description of assay [7]: probe aLAP1 signal on lysate-treated microarray – cell lysate, small-molecule microarray, COS7 lysate, primary screen (AID 1124).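 Also: lysate comes from COS7 cells expressing LAP1 and is applied at 0.3 µg/mL; score merges spot fluorescence near 667 nm with signal-to-noise over triplicate slides.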 The conditions noted are these: probe aLAP1, fluorescence, higher = more signal.
Assay [8] concerns Sam68 (KHDRBS1). Briefly: compounds binding KHDRBS1 protein – biochemical, small-molecule microarray, 635 nm fluorescence, primary screen (AID 1125).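 Also: score merges 667 nm channel intensity with signal to noise over triplicate slides.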 As to conditions: higher = more signal.
Assay [9] deals with Chordin-like protein 2 (CHRDL2). In words: compounds binding chordin-like 2 – biochemical, small-molecule microarray, 635 nm fluorescence, primary screen (AID 1126).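 Also: printed compound slides probed with Chrdl2 protein at 4 µg/mL for 1 h at 4 C; score merges 667 nm emission intensity with signal to noise over three replicate slides.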 As to conditions: fluorescence 635 nm, higher = more signal.
Assay [10] concerns the target Concanavalin-A (Canavalia ensiformis) (UniProt P02866). Briefly: compounds binding concanavalin A lectin – biochemical, small-molecule microarray, Alexa647 label, 635 nm, artefact control for SMM control protein annotation, primary screen (AID 1127).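 Also: z combines 667 nm emission intensity with signal-to-noise across three replicate slides.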 The conditions noted are these: ConA-A647 binding fluorescence, higher = more signal.

Calls of active or inactive are those of the source.

Sequence of Concanavalin-A (Canavalia ensiformis) (P02866 whole entry, looked up): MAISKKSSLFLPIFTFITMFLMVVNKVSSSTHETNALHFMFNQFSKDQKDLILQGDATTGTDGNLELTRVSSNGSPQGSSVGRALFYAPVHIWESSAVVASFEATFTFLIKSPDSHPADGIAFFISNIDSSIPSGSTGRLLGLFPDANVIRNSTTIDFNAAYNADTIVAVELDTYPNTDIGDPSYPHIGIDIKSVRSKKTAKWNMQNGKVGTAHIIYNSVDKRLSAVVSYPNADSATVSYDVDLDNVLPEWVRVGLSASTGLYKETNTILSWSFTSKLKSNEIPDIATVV
Sequence of Albumin (Bos taurus) (P02769 whole entry, looked up): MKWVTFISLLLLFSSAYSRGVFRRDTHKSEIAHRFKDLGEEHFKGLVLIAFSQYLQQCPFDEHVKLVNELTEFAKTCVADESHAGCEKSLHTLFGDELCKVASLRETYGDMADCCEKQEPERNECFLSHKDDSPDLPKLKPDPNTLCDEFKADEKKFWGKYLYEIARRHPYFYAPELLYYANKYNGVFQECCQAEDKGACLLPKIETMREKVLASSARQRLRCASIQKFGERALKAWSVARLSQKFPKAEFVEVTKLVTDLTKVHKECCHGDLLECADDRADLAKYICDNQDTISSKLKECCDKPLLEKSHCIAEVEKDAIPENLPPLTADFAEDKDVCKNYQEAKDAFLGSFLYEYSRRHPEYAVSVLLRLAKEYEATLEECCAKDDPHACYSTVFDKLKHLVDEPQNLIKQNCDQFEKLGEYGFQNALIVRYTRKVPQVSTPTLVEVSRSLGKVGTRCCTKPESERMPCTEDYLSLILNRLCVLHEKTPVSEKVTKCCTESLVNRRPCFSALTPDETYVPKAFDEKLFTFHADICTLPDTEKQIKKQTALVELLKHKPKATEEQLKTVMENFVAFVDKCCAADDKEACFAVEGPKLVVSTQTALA

Consider `NCCCCCNC(=O)[C@H]1C[C@H]2C(=O)N[C@@H](Cc3ccccc3)C(=O)N2[C@H]1c1ccc(O)cc1`, for which the composite z-score in [1] came out at 0.819; in [3], 0.248; in [4], 0.197; in [5], 0.487; in assay [6], 1.23; in assay [7] it was 1.23. Besides, the composite z-score came out at 1.28 in [8], 0.518 in [9] and 1.08 in [10]. Also, the composite Z-score in assay [2] is 0.491 (inactive).

Regarding `CC(C)CNC(=O)[C@@H]1c2ccccc2C(=O)N(C2CCCCC2)[C@H]1c1ccc(CO)cc1`, the composite z-score was -0.183 in assay [1]; -0.159 in [3]; -0.118 in [4]; 0.694 in assay [5]; 2.44 in assay [6]; -0.264 in [7]. Further, the figures for the composite z-score in assay [8], in assay [9] and in assay [10] were 0.369, -0.718 and -0.0374, respectively. For the same compound, the composite Z-score in assay [2] is 1.32 (inactive).

Consider `COc1ccc(C(O)C2C=CC3C(=O)N(c4ccccc4)C(=O)C3N2Nc2ccc(C(C)C)cc2)c2ccccc12` (stereo not given), for which the composite z-score in assay [1] came to 0.916; in [3], 0.378; in [4], 0.186; in assay [5], 0.725; in assay [6] it was 2.84; in [7], 0.284. Further, the composite z-score in assay [8] was 1.31; in assay [9], -0.118; in [10] it was 1.12. Besides, the composite Z-score in assay [2] was 0.0396 (inactive).

Take `COCCOC(=O)N1C(=O)[C@@]2(c3cc(C#CCNC(N)=O)ccc31)[C@H](c1ccc(OCCO)cc1)N1[C@H](c3ccccc3)[C@H](c3ccccc3)OC(=O)[C@H]1[C@@H]2C(=O)NC[C@H](O)c1ccccc1`: the composite z-score in assay [1] was 0.633; in [3] it was 0.206; in [4], -0.013; in assay [5] it was 0.225; in assay [6], 0.0755; in assay [7], 0.442. Moreover, the composite z-score stood at 1.29 in assay [8], 0.84 in [9] and 1.14 in assay [10]. For the same compound, in [2], the composite Z-score was -0.524 (inactive).

Regarding `C=C(COC)/C(=C/C[C@H](OC(C)=O)c1cccc(OCCO)c1)c1cnc2ccccc2c1`, the composite z-score is 0.497 in assay [1]; 0.0556 in assay [3]; -0.0817 in assay [4]; 0.917 in assay [5]; 0.109 in [6]; 0.267 in assay [7]. Moreover, the results for the composite z-score in assay [8], in [9] and in [10] were 1.24, 1.35 and 1.05, respectively. For the same compound, in assay [2], the composite Z-score was 0.0575 (inactive).

Regarding `CC(C)C(CO)N1C(=O)[C@@H]2[C@H]3C(=O)OCC=C[C@H]3OC23C=CCN(C(C)(C)C)C(=O)[C@@H]13` (stereo not given in full), the composite z-score is -0.0498 in assay [1]; -0.252 in [3]; -0.168 in assay [4]; 0.409 in assay [5]; -0.843 in [6]; -0.495 in [7]. For the same compound, the composite z-score in assay [8] was -1.41; in assay [9], -0.109; in [10] it was 0.0282. Besides, the composite Z-score in assay [2] was -0.343 (inactive).

Take `C=CCC(OC(C)=O)[C@@H]1[C@@H](N(Cc2ccc(-c3cccc(C(F)(F)F)c3)o2)C(=O)c2ccc(C)cc2)c2cc(OCCCO)ccc2N1C(=O)Cc1ccc(OC)cc1` (stereo not given in full): the composite z-score in assay [1] is -0.356; in assay [3] it was -0.0311; in assay [4], -0.194; in [5] it was -0.26; in assay [6], -0.333; in assay [7], -0.27. Further, the composite z-score in [8] is -0.367; in assay [9] it was 0.186; in assay [10] it was 0.0203. Also, the composite Z-score in [2] is 0.899 (inactive).

For `C=CCC(OC(C)=O)[C@@H]1[C@@H](N(Cc2ccc(-c3cccc(C(F)(F)F)c3)o2)C(=O)c2cccc3ccccc23)c2cc(OCCCO)ccc2N1C(=O)Cc1ccc(OC)cc1` (stereo not given in full), the composite z-score is 0.311 in [1]; -0.027 in assay [3]; -0.151 in assay [4]; 0.149 in assay [5]; 0.428 in assay [6]; 0.0827 in assay [7]. For the same compound, the results for the composite z-score in [8], in assay [9] and in [10] were -0.323, 0.0616 and -0.422, respectively. The composite Z-score in assay [2] is -0.0798 (inactive).

In the case of `CC(=O)NCCCC[C@@H]1NC(=O)[C@H]2C[C@@H](C(=O)NCCCCCNC(=O)CS)[C@@H](c3cccc(OCCO)c3)N2C1=O`, the composite z-score is 0.419 in [1]; -0.27 in assay [3]; -0.173 in [4]; 0.364 in assay [5]; 2.34 in [6]; -0.178 in [7]. The values for the composite z-score in assay [8], in assay [9] and in assay [10] were 0.742, 0.715 and 0.493, respectively. The composite Z-score in [2] is 1.98 (inactive).

For the compound `[N-]=[N+]=Nc1ccccc1C[C@]1(C(=O)O)N=C(c2ccc(OCCCO)cc2)O[C@H]1c1ccccc1N=[N+]=[N-]`, the composite z-score in assay [1] is 0.893; in [3], 0.293; in assay [4], 0.166; in [5], 0.57; in [6] it was 2.84; in assay [7], 0.871. The composite z-score worked out at 1.32 in assay [8], 0.135 in assay [9] and 1.13 in assay [10]. In addition, in [2], the composite Z-score was 0.644 (inactive).

As for `C=C(/C(=C/C[C@@H](OC(C)=O)c1ccc(CO)o1)c1cc(C(=O)OC)ccc1OC)C(C)C`, the composite z-score was 0.461 in [1]; 0.232 in assay [3]; -0.124 in [4]; 0.662 in assay [5]; 1.31 in assay [6]; 0.0806 in assay [7]. Besides, the composite z-score came to 0.561 in assay [8], 0.0347 in [9] and 0.395 in assay [10]. Moreover, the composite Z-score in assay [2] is -0.0662 (inactive).

For the compound `C[C@]1(C(=O)O)c2ccccc2C(=O)N(Cc2ccc(OC(F)(F)F)cc2)[C@H]1c1ccc(CO)cc1`, the composite z-score in assay [1] was 0.12; in assay [3], -0.104; in assay [4] it was 0.109; in [5], 0.73; in assay [6] it was 1.61; in [7] it was 0.902. Besides, the composite z-score in assay [8] was -0.0536; in [9] it was -0.758; in assay [10], -0.783. Moreover, the composite Z-score in assay [2] was 0.219 (inactive).

In the case of `CCOC(=O)C1=CCC(c2ccccc2)N(S(=O)(=O)c2ccc([N+](=O)[O-])cc2)C1` (stereo not given), the composite z-score was 0.193 in assay [1]; -0.0077 in assay [3]; -0.108 in [4]; 0.0862 in assay [5]; 1.07 in assay [6]; 0.173 in assay [7]. Further, the composite z-score in assay [8] was 0.439; in [9], 0.0332; in assay [10] it was -0.104. The composite Z-score in [2] was -0.275 (inactive).

`C=CCC(OC(C)=O)[C@@H]1[C@@H](N(Cc2ccc(-c3ccccc3)cc2)C(=O)Cc2ccc(F)cc2)c2cc(OCCCO)ccc2N1C(=O)Cc1ccc2ccccc2c1` (stereo not given in full): the composite z-score in assay [1] was 0.232; in assay [3] it was -0.0931; in assay [4], -0.046; in [5], 0.244; in assay [6], 1.29; in assay [7], 0.201. For the same compound, the figures for the composite z-score in assay [8], in [9] and in [10] were -0.869, -0.353 and -0.474, respectively. In addition, the composite Z-score in assay [2] is -0.34 (inactive).

With `CC(C)C[C@@H]1NC(=O)[C@H]2C[C@@H](C(=O)NCCCCCN)[C@@H](c3cccc(OCCO)c3)N2C1=O`, the composite z-score in assay [1] is 0.299; in [3], -0.495; in [4], -0.146; in [5], 0.695; in assay [6], 1.27; in assay [7] it was 1.16. Besides, the composite z-score is 0.166 in assay [8], 0.292 in assay [9] and 0.661 in assay [10]. The composite Z-score in [2] is 1.26 (inactive).

Consider `COC(=O)C1=CC(CCCO)=CC(c2ccc(CN3CCCC3)cc2)N(Cc2cc3c(cc2Br)OCO3)C=C1C(=O)OC` (stereo not given), for which the composite z-score in assay [1] stood at 1.04; in assay [3] it was 0.477; in assay [4], 0.135; in assay [5], 0.705; in assay [6], 1.76; in assay [7], 0.672. The figures for the composite z-score in assay [8], in [9] and in assay [10] were 1.3, -0.384 and 0.701, respectively. Besides, in assay [2], the composite Z-score was 0.339 (inactive).
